Screening data from PubChem BioAssay.
HT1080 IDH1KD tx: toxicity to HT-1080 IDH1 knockdown cells (counter line). HT-1080 IDH1 knockdown viability, ATP luminescence, 48 h. Potency, µM (series often up to 46.1 µM), most hits filed as cytotoxic. 360,000 compounds, 2% hits. AID 686971
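HT-1080-IDH1KD cells (IDH1 knocked down), 750/well in RPMI with 5% FBS, treated with compound 48 h at 37 degrees C. Viability by CellTiter-Glo luminescence, normalised to DMSO and no-cell wells; concentration-response curves classed.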
DT40 TDP1 no CPT: qHTS for Inhibitors of human tyrosyl-DNA phosphodiesterase 1 (TDP1): qHTS in cells in absence of CPT. DT40 Tdp1-/- hTDP1 cells, no CPT, ATP luminescence, 48 h. Potency, µM (top dose mostly 46.2 µM), usual class: inhibitors. 420,000 compounds, 15% hits; also: nearly all actives have a fitted effect of over 55% in size
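Growth kinetics read by CellTiter-Glo luminescence after ≥48 hr at 37 °C. Cells: DT40 Tdp1-/- stably carrying human TDP1, 400 per well, compound exposure in the absence of CPT (DMSO vehicle).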
uPA surface inh: cell surface uPA generation inhibition; 330,000 compounds, 0.31% hits; Potency, µM (highest dose often 38.3 µM), most hits filed as inhibitors; cell surface uPA generation assay, qHTS; AID 540303; active = well fitted inhibition curve with a large enough effect; inconclusive = small, poorly fitted or top-dose-only effect; inactive = no such curve, though single readings can be large or run the other way; tested in mouse RAW 264.7 cells; also: nearly all actives have a fitted effect of over 55% in size
TDP1 cell CPT: DT40-hTDP1 cell growth loss with CPT | chicken DT40 Tdp1-/-;hTDP1 cells + 20 nM CPT, ATP luminescence, 48 h | Potency, µM (doses to about 46.2 µM), hits mostly inhibitors | 420,000 compounds, 12% hits | AID 686979; also: nearly all actives have a fitted effect of over 55% in size
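Chicken DT40 Tdp1-/- cells complemented with human TDP1, 400 cells/well, exposed to compounds plus 20 nM camptothecin for at least 48 h at 37 C; viability read as ATP content by CellTiter-Glo luminescence.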
IL1B secr inh: inflammasome signaling inhibition, IL-1 beta readout | THP-1 LPS/ATP IL-1B secretion, AlphaLISA, 16 h; hits give low values | activity change, % at 57.5 µM | 360,000 compounds, 4.7% hits | AID 743279; in the data active = activity change below about -50%; inconclusive = mostly about -30% to -49%
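THP-1 cells pretreated 1 hr with compounds (up to 57.5 uM final), then stimulated with LPS (250 ng/mL final) plus ATP (1.25 mM final); secreted IL-1B measured by AlphaLISA after 16 hr, decreased signal indicating inhibition.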
HT1080-NT tox: kills 2HG-producing HT-1080-NT fibrosarcoma cells; HT-1080-NT fibrosarcoma viability, CellTiter-Glo ATP luminescence, 48 h; Potency, µM (highest dose often 46.1 µM), actives largely listed as cytotoxic; 360,000 compounds, 1.6% hits;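 also: NT is the 2HG producing partner of a matched IDH1 knockdown line; nearly all actives have a fitted effect of over 55% in size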
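Luminescent CellTiter-Glo readout after 48 hours of compound exposure at 37 degrees C defined viability of HT-1080-NT cells. Activity was normalized to DMSO wells and cell-free media wells; concentration-response curves were fitted and assigned curve classes.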
Large screens that a line does not name were inactive. The list is not random: actives were taken first. Their share in the collection is about 19%. Unless noted, calls follow the shape of the dose curve; as a rule, active = well fitted curve in the direction sought with a large enough effect; inconclusive = small, poorly fitted or top-dose-only effect, or another doubt; inactive = no such curve, though single readings can be large; an effect the other way counts as inactive or inconclusive.

O=C(Nc1ccc(Nc2ccccc2)cc1)c1ccc(F)cc1	DT40 TDP1 no CPT 21µM, TDP1 cell CPT inconclusive
CC(C)Oc1ccc(C(CC(=O)O)NC(=O)Cc2ccccc2)cc1 (configuration not stated)	none
O=C(CN1CCC(n2nnc3cc(C(F)(F)F)ccc32)CC1)Nc1ccc2c(c1)CCC2	DT40 TDP1 no CPT 20.6µM, TDP1 cell CPT inconclusive, IL1B secr inh -50.3
CCN(CCCNC(=O)c1nn(-c2ccc(OC)c(Cl)c2)c(=O)c2c1c1ccccc1n2C)c1ccccc1	none (no result: HT1080 IDH1KD tx, uPA surface inh, IL1B secr inh, HT1080-NT tox)
O=C1NC(=O)C(=C2CCOC2=O)N1	none (no result: uPA surface inh)
O=C(Nc1nc(-c2cccc([N+](=O)[O-])c2)cs1)C(c1ccccc1)c1ccccc1	DT40 TDP1 no CPT inconclusive, TDP1 cell CPT inconclusive, IL1B secr inh -72.0
COc1ccc(CCN=C(N)C(C)c2ccccc2)cc1OC (configuration not stated)	DT40 TDP1 no CPT inconclusive
O=C(CN1C(=O)/C(=C\c2cccc(Cl)c2)Sc2ccccc21)NCCCN1CCOCC1	DT40 TDP1 no CPT 23µM, TDP1 cell CPT 23µM
O=C(O)C#CC(=O)O	none (no result: HT1080 IDH1KD tx, uPA surface inh, IL1B secr inh, HT1080-NT tox)
CC1Nc2ncnc(N3CCN(c4ccccc4)CC3)c2N(Cc2ccc(Cl)cc2)C1=O (configuration not stated)	DT40 TDP1 no CPT 18.4µM, TDP1 cell CPT inconclusive, IL1B secr inh inconclusive
COC(=O)NCc1c(C)nn(-c2ccccc2)c1-n1cccc1	DT40 TDP1 no CPT inconclusive (no result: HT1080 IDH1KD tx, uPA surface inh, IL1B secr inh, HT1080-NT tox)
COc1cccc(CNC(=O)c2nnn(CC(=O)Nc3ccc(Br)cc3)c2N)c1	HT1080 IDH1KD tx inconclusive, DT40 TDP1 no CPT 5.2µM, TDP1 cell CPT 10µM
COc1ccc2oc(C(=O)N3CCN(C(c4ccccc4)c4ccccc4)CC3)c(C)c2c1	DT40 TDP1 no CPT 18µM, TDP1 cell CPT inconclusive
Cc1ccccc1OCCNc1cc(N2CC(C)NC(C)C2)ccc1[N+](=O)[O-] (configuration not stated)	HT1080 IDH1KD tx inconclusive, DT40 TDP1 no CPT inconclusive, TDP1 cell CPT 14.6µM, IL1B secr inh inconclusive, HT1080-NT tox inconclusive
Cc1ccc(NC(=O)CCNS(=O)(=O)c2ccccc2)c(C(=O)c2ccccc2)c1	DT40 TDP1 no CPT inconclusive, TDP1 cell CPT 21µM
CC1(C)CC(NNCCC#N)=CC(=[N+]2CCCC2)C1	DT40 TDP1 no CPT inconclusive, TDP1 cell CPT inconclusive
Cc1cc(C(=O)NNC(=O)c2c(-c3c(Cl)cccc3Cl)noc2C)no1	none
N#Cc1ccc(NC(=S)NC(=O)C2CCCCC2)cc1	DT40 TDP1 no CPT inconclusive, TDP1 cell CPT inconclusive
CCOC(=O)c1c(-c2ccc(C)o2)csc1NC(=S)NC(=O)c1ccccc1Br	HT1080 IDH1KD tx inconclusive, DT40 TDP1 no CPT inconclusive, TDP1 cell CPT 16µM, HT1080-NT tox inconclusive
CCN(CC1CCCN(CCc2cccc(OC)c2)C1)C(=O)c1ccoc1 (configuration not stated)	none
O=C1CC(SC(=S)C2CCCC2=O)C(=O)N1 (configuration not stated)	DT40 TDP1 no CPT inconclusive, TDP1 cell CPT inconclusive (no result: uPA surface inh)
Cc1nn(C(=O)c2ccc(Br)cc2)c(C)c1S(=O)(=O)N1CCOCC1	none (no result: HT1080 IDH1KD tx, uPA surface inh, IL1B secr inh, HT1080-NT tox)
CN1CCN(C(CNC(=O)c2c(F)cccc2F)c2ccc3c(c2)OCO3)CC1 (configuration not stated)	none (no result: HT1080 IDH1KD tx, uPA surface inh, IL1B secr inh, HT1080-NT tox)
Cc1c(C(=O)N(Cc2ccncc2)CC2CCCO2)oc2c(F)cccc12 (configuration not stated)	none
CCOC(=O)Cn1c(=N)n(Cc2ccccc2)c2ccccc21	none
CCNC(=S)NNC(=O)c1cc(-c2cccc(OC)c2)nc2ccccc12	DT40 TDP1 no CPT 16µM, TDP1 cell CPT inconclusive
CCOC(=O)c1c(-c2cccs2)csc1NC(=O)CN1CC(C)OC(C)C1 (configuration not stated)	HT1080 IDH1KD tx inconclusive, DT40 TDP1 no CPT 23µM, TDP1 cell CPT 26µM, HT1080-NT tox inconclusive
Cc1ccc2nc3c(nc2c1C)C(O)=C3O	DT40 TDP1 no CPT inconclusive, TDP1 cell CPT 14.6µM (no result: IL1B secr inh)
COc1ccc(/C(C)=N/NC(=O)c2ccc(NS(=O)(=O)c3cccs3)cc2)cc1	DT40 TDP1 no CPT inconclusive, TDP1 cell CPT inconclusive
O=C(COC(=O)c1n[nH]c(=O)c2ccccc12)NCc1ccccc1	DT40 TDP1 no CPT 9.2µM, uPA surface inh inconclusive, TDP1 cell CPT 12µM
COc1cccc(C2C3=C(CCCC3=O)Nc3[nH]n(-c4ccccc4)c(=O)c32)c1 (configuration not stated)	DT40 TDP1 no CPT inconclusive
CCCCCCCCCCCCCCCCOCCOCCOCCOCCOCCOCCOCCOCCOCCOCCOCCOCCOCCOCCOCCOCCOCCOCCOCCOCCO	DT40 TDP1 no CPT 7.5µM, TDP1 cell CPT 23.7µM (no result: HT1080 IDH1KD tx, uPA surface inh, IL1B secr inh, HT1080-NT tox)
CC(=O)Nc1ccc(S(=O)(=O)NCc2ccccn2)cc1	none
Cc1ccccc1NC(=O)C(C)n1c2ccccc2c2nc(=O)cc(C)n21 (configuration not stated)	none
CCn1c(/C(C#N)=N/O)nc2ccccc21	none
O=C(C1CCN(S(=O)(=O)N2CCC3(CC2)OCCO3)CC1)N1CCN(Cc2ccccc2)CC1	none
COc1cccc(C2Nc3c(F)cc(Br)cc3C3C=CCC32)c1OC (configuration not stated)	DT40 TDP1 no CPT 18µM, TDP1 cell CPT 16µM
